Drawing on PubChem BioAssay (Tox21), this text covers Potency and activity change for 40 compounds.

The structures appear in SMILES notation. Values without a mark were called inactive. Where a call stands in place of a potency, no number is given. Active and inactive are the calls of the source. Calls come from the whole dose curve.
Potency is the fitted concentration of half-maximal effect.

Sequence of Gonadotropin-releasing hormone receptor (Homo sapiens) (P30968 whole entry, looked up): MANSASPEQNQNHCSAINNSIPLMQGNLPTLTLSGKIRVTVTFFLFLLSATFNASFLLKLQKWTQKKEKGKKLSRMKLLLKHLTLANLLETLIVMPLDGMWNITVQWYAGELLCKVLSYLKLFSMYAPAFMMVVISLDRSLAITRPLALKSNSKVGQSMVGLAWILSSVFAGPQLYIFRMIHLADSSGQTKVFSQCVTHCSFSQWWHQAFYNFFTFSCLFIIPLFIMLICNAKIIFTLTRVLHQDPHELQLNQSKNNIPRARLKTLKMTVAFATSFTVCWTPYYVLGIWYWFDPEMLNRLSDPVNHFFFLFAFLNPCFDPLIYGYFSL

The target in this experiment is Gonadotropin-releasing hormone receptor (Homo sapiens) (UniProt P30968). Nature of the experiment: Human gonadotropin-releasing hormone receptor (GnRHR) small molecule agonists, calcium flux assay in GnRHR-HEK293 cells (AID 1920063). Note: nearly all actives have a fitted effect of over 35% in size. As to conditions: calcium flux fluorescence, agonist mode; series mostly up to 57.6 µM. The text has this:
National Center for Advancing Translational Sciences [NCATS]
Division of Preclinical Innovation [DPI]
U.S. Environmental Protection Agency [EPA]
National Institutes of Environmental Health Sciences [NIEHS]
National Toxicology Program [NTP]
U.S. Food and Drug Administration [FDA]
Gonadotropin-releasing hormone receptor (GnRHR) is a G-protein-coupled receptor (GPCR) and acts (through phospholipase C) to increase intracellular inositol trisphosphate and then release intracellular calcium stores. Cell-based GnRHR-Hek293 calcium influx assay is using HEK293 cells that have been genetically engineered to express the human GnRHR, which activity can be measured by calcium signaling. A compound/drug can activate (agonist) GnRHR that can be monitored by levels of intracellular calcium.
GnRHR-HEK293 cells developed by Codex Corp contain human GnRHR reporter gene, which was stably integrated into HEK 293 cells. The compound activation can be detected by fluorescence intensity via calcium flux assay. This cell line has been used to screen the Tox21 10K compound library to identify GnRHR agonists.
GnRHR-Hek293 cells were dispensed at 1500cells/4uL/well in 1536-well black wall/clear bottom plates using a multidrop dispenser. After the assay plates were incubated at a 37 C/5% CO2 incubator for 18 hours, 4 uL of Calcium Dye Solution was added to each well. The plates were incubated at 37 C for 1 hour. For agonist mode, 23 nL of compounds dissolved in DMSO, positive controls or DMSO only was transferred to the assay plate by a pin tool station. The fluorescence intensity in the plates was measured using FDSS 7000EX kinetic plate reader with a filter set of Ex/Em=480/540 for 3 min at 1 sec intervals. Each test compound was measured at 15 concentrations and in triplicates.
Turning to `CCCCCCCCCCCCCCC[C@H](O)[C@@H](N)CO`, the Potency entry is “inactive”. For the compound `C[C@@H](N)C(=O)O`, the Potency entry is “inactive”. On the same count and under the same terms, the same measure for `COc1cc(C)cc(O)c1`: “inactive”.

`CCC(=O)OCCC(C)CCC=C(C)C` (stereo not given): the Potency result is “inactive”. Take `Nc1ccc(N=Nc2ccccc2)c(N)c1`: the Potency entry is “inactive”. Still for that read-out and setting: the same measure for `CCC(CC)CO`: “inactive”. As to `Cc1cc([N+](=O)[O-])ccc1N`, the Potency entry is “inactive”. As to `OC/C=C/c1ccccc1`, the Potency result was “inactive”. In the case of `OC(C#CCN1CCCC1)(c1ccccc1)c1ccccc1`, the Potency result is “inactive”.

Turning to `CCCCCCCCCCCCOC(C)=O`, the Potency result was “inactive”. As to `O=C(O)c1c2ccccc2cc2ccccc12`, the Potency entry was “inactive”. With `Nc1ccn([C@@H]2O[C@H](CO)[C@@H](O)[C@@H]2O)c(=O)n1`, the Potency entry is “inactive”.

As to `O=C1CCCCC1C1CCCCC1` (stereo not given), the Potency result is “inactive”.

On to `C1C2OC2C2C1C1CC2C2OC12` (stereo not given), for which the Potency entry is “inactive”. In the case of `N#CCCOCCOCCC#N`, the Potency entry is “inactive”. Consider `OCCN1CCN(CCCN2c3ccccc3Sc3ccc(C(F)(F)F)cc32)CC1`, for which the Potency entry was “inactive”.

Turning to `CCCCCCCCCCCCCOC(=O)CCSCCC(=O)OCCCCCCCCCCCCC`, the activity change is 1.53% [at 11.8 µM, active compounds read high]. In the case of `CC(C)c1ccc2c(c1)CC[C@H]1[C@](C)(CN)CCC[C@]21C`, the Potency was 11 µM (active). In the case of `C[C@H](NC(CCc1ccccc1)C(=O)O)C(=O)N1CCC[C@H]1C(=O)O` (stereo not given in full), the Potency result was “inactive”. `[O-][N+](=Nc1ccccc1)c1ccccc1`: the Potency entry was “inactive”. On to `CNc1ccc([N+](=O)[O-])cc1`, for which the Potency result was “inactive”.

Take `O=C(O)CCn1c2c(c3ccccc31)C[C@H](NS(=O)(=O)c1ccc(F)cc1)CC2`: the Potency entry was “inactive”.

In the case of `CC1=CCC(C(C)C)C=C1` (stereo not given), the Potency entry is “inactive”.

Take `CN1CCC(=C2c3ccccc3Sc3ccccc32)CC1`: the Potency entry was “inactive”. On to `CC(C)c1ccccc1C(C)C`, for which the Potency result was “inactive”.

`O=C1c2ccccc2C(=O)N1SC1CCCCC1`: the Potency result is “inactive”. For the compound `CN(C)CCCN1c2ccccc2CCc2ccc(Cl)cc21`, the Potency result is “inactive”. The same measure, in the same setting: next, `COCCc1ccc(OCC2CO2)cc1` (stereo not given): “inactive”; `Cc1ccc(C(C)(C)C)c(O)c1`: “inactive”. Consider `C=C(C)C(=O)OCCOCCOC(=O)C(=C)C`, for which the Potency result was “inactive”. `Cc1c(-c2ccc(O)cc2)n(Cc2ccc(OCCN3CCCCCC3)cc2)c2ccc(O)cc12`: the Potency result was “inactive”. With `CC(C)(COC(=O)c1ccccc1)COC(=O)c1ccccc1`, the Potency entry is “inactive”. `C=CC(C)=CCC=C(C)C`: the Potency entry is “inactive”. The same measure, in the same setting: next, `O=C(O)c1ccc(O)c(O)c1`: “inactive”; `CCC(Cl)CCC(Cl)C(Cl)CC(Cl)C(Cl)C(Cl)CCl` (stereo not given): “inactive”. As for `O=CN(CCO)CCO`, the Potency entry is “inactive”. Turning to `Cc1nc([N+](=O)[O-])cn1-c1ccc([N+](=O)[O-])cc1`, the Potency entry was “inactive”. As to `CN(C)CCC(c1ccc(Cl)cc1)c1ccccn1` (stereo not given), the Potency result is “inactive”. In the case of `CC(CN)CCCN` (stereo not given), the Potency entry is “inactive”. In the case of `C=C(C)C(=O)OCCCCCCCCCCCCCCCCCC`, the activity change is 1.34% [at 11.8 µM, active compounds read high].
